Here are results for 15 compounds from PubChem BioAssay (Tox21).

Values without a mark were called inactive. Calls of active or inactive are those of the source. Unless noted, calls come from the whole dose curve; as a rule, active = well fitted curve in the direction sought with a large enough effect in the repeat runs; inconclusive = weak or mixed curves; inactive = no such curve, though single readings can be large; an effect the other way counts as inactive or inconclusive.

Test [1] in a line: qHTS assay for small molecules that induce genotoxicity in human embryonic kidney cells expressing luciferase-tagged ATAD5 (AID 651632). Note: nearly all actives have a fitted effect of over 15% in size. The method in brief: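 Cells were seeded at 2,000 per well, dosed with compound, and incubated 16 hr at 37C in 5% CO2. Luciferase activity was then quantified after a 30 min room-temperature incubation with Amplite.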
Test [2] is described as follows: qHTS assay for small molecules that induce genotoxicity in human embryonic kidney cells expressing luciferase-tagged ATAD5 - cell viability (AID 651634; calls by dose curve; note: nearly all actives have a fitted effect of over 25% in size). The method in brief:
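Cells (HEK293T, luciferase-tagged ATAD5) are seeded at 2,000 per well, dosed with compound or DMSO vehicle, and incubated 15.5 hr at 37C and 5% CO2. CellTiter-Fluor is added for 30 min before fluorescence is measured.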

Test [3] can be described thus: qHTS assay for small molecule disruptors of the mitochondrial membrane potential - cell viability (AID 720634; calls by dose curve;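 note: human HepG2 liver cancer cells; series mostly up to about 83 µM; nearly all actives have a fitted effect of over 20% in size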). In short, it runs like this: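 Cytotoxicity was measured by ATP quantitation in HepG2 wells that had first been treated with compound for 1 hr and stained with m-MPI dye; CellTiter-Glo incubation was 30 min at room temperature.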
On the technique in general: qHTS replaces the single test concentration by a dilution series.

The nature of test [4]: qHTS assay for small molecule disruptors of the mitochondrial membrane potential (AID 720635). Note: potency is the fitted concentration of half-maximal effect. In short, it runs like this: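 HepG2 cells (2,000/well) attached overnight at 37C, then took compound for 1 hr at 37C, 5% CO2. Mito-MPS dye was added for 30 min; fluorescence was read at 490/535 nm (monomers) and 540/590 nm (aggregates).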
The nature of test [5]: qHTS assay to test for compound auto fluorescence at 590 nm (red) in HepG2 cells (AID 720674). The method in brief: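 Rose Bengal sodium served as the red fluorophore standard. HepG2 monolayers (overnight attachment, MEM with 10% FBS) were exposed to test compounds for 1 hr at 37 C and read at Ex 540/Em 590 nm.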
Test [6] in a line: qHTS assay to test for compound auto fluorescence at 535 nm (green) in HepG2 cells (AID 720675).
The nature of test [7]: qHTS assay to test for compound auto fluorescence at 460 nm (blue) in HEK293 cells (AID 720678). The method in brief: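 After cell attachment (4-5 hr, 37C), compounds were pinned onto HEK293 monolayers in 10% dialyzed FBS medium. The blue channel (405/460 nm) was read following overnight culture. Equivalency was calculated against triamterene.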
A short description of test [8]: qHTS assay to test for compound auto fluorescence at 535 nm (green) in HEK293 cells (AID 720680).
A short description of test [9]: qHTS assay to test for compound auto fluorescence at 535 nm (green) in HEK293 cell free culture (AID 720682). In short, it runs like this: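 Read-out: 485/535 nm fluorescence intensity, calibrated against fluorescein. Medium only (DMEM + 10% FBS, no cells); test compound or DMSO vehicle added by pintool before plate reading.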
Test [10] in a line: qHTS assay to test for compound auto fluorescence at 590 nm (red) in HEK293 cell free culture (AID 720683). In short, it runs like this: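 Tox21 10K library compounds were pinned into cell-free DMEM with 10% FBS and fluorescence was read at excitation 540 nm. Activity is expressed as Rose Bengal sodium equivalency.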
Test [11] in a line: qHTS assay to test for compound auto fluorescence at 590 nm (red) in HepG2 cell free culture (AID 720684). The method in brief:
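Readout: intrinsic compound fluorescence at 590 nm emission after 540 nm excitation, scaled to Rose Bengal sodium. Matrix was cell-free MEM with 10% FBS; DMSO vehicle wells served as control.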

The nature of test [12]: qHTS assay to test for compound auto fluorescence at 460 nm (blue) in HepG2 cell free culture (AID 720685). In short, it runs like this: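 Cell-free plates of MEM plus 10% FBS received 23 nL compound or DMSO vehicle; blue-channel (405/460 nm) intensity scored against triamterene as reference fluorophore.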
A short description of test [13]: qHTS assay to test for compound auto fluorescence at 535 nm (green) in HepG2 cell free culture (AID 720686).
The target of test [14] is Glucocorticoid receptor (Homo sapiens) (UniProt P04150). Put plainly: qHTS assay to identify small molecule agonists of the glucocorticoid receptor (GR) signaling pathway (AID 720691; active = well fitted activation curve with a large enough effect in the signal ratio in the repeat runs, not every such curve was filed as active; inconclusive = weak or mixed curves, or effect the other way; inactive = no such curve, though single readings can be large or run the other way; the % refers to the signal ratio; note: potency is the fitted concentration of half-maximal effect). In short, it runs like this: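 Steps: seed GR-bla HeLa cells, incubate 4 h at 37 C/5% CO2; pin-transfer DMSO-dissolved compounds; incubate 18 h at 37 C; add LiveBLAzer B/G FRET substrate; after 2 h at room temperature, measure fluorescence.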

For test [15] the target is unchanged. The test can be described thus: qHTS assay to identify small molecule antagonists of the glucocorticoid receptor (GR) signaling pathway (AID 720692; active = well fitted inhibition curve with a large enough effect in the signal ratio in the repeat runs, not every such curve was filed as active; inconclusive = weak or mixed curves, or effect the other way; inactive = no such curve, though single readings can be large or run the other way; the % refers to the signal ratio). In short, it runs like this:
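Antagonism was scored as loss of dexamethasone-driven (5 nM final) reporter signal in HeLa cells bearing a glucocorticoid response element–beta-lactamase construct, after 18 h compound exposure at 37 C and 2 h FRET substrate loading.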

Test [16] in a line: qHTS assay to test for compound auto fluorescence at 590 nm (red) in HEK293 cells (AID 720679). In short, it runs like this:
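Plates of HEK293 cells (10% dialyzed FBS) are treated with 23 nL compound or DMSO vehicle after a 4-5 hr attachment period, incubated overnight at 37C, and read for red fluorescence at 540/590nm.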

Test [17] can be described thus: qHTS assay to test for compound auto fluorescence at 460 nm (blue) in HepG2 cells (AID 720687). The method in brief:
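Cells (2,000/well in MEM with 10% FBS) attached overnight at 37 C, then were exposed to compound or DMSO for 1 hr at 37 C, 5% CO2. Fluorescence read at Ex/Em 405/460 nm, expressed as triamterene-equivalent signal.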

Test [18] in a line: qHTS assay to test for compound auto fluorescence at 460 nm (blue) in HEK293 cell free culture (AID 720681). The method in brief: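 Test compounds were pinned into cell-free culture medium (DMEM with 10% FBS) and fluorescence was read directly at Ex/Em 405/460 nm. Signals were expressed as fluorescence equivalents of triamterene, with DMSO vehicle as control.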
Test [19] can be described thus: qHTS assay for small molecule agonists of the p53 signaling pathway - cell viability (AID 651633; calls by dose curve;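 note: p53RE-bla HCT reporter cells with a stable beta-lactamase p53 reporter; series mostly up to about 83 µM; nearly all actives have a fitted effect of over 30% in size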). In short, it runs like this:
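p53RE-bla cells, seeded at 4,000 per well and rested 5 h at 37 C/5% CO2, received compounds in DMSO for 16 h at 37 C. CellTiter-Glo was then added, and luminescence was read after 30 min at room temperature to gauge cytotoxicity.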
% is set by controls: 0 for no effect and ±100 for the full control effect.

Sequence of Glucocorticoid receptor (Homo sapiens) (P04150 whole entry, looked up): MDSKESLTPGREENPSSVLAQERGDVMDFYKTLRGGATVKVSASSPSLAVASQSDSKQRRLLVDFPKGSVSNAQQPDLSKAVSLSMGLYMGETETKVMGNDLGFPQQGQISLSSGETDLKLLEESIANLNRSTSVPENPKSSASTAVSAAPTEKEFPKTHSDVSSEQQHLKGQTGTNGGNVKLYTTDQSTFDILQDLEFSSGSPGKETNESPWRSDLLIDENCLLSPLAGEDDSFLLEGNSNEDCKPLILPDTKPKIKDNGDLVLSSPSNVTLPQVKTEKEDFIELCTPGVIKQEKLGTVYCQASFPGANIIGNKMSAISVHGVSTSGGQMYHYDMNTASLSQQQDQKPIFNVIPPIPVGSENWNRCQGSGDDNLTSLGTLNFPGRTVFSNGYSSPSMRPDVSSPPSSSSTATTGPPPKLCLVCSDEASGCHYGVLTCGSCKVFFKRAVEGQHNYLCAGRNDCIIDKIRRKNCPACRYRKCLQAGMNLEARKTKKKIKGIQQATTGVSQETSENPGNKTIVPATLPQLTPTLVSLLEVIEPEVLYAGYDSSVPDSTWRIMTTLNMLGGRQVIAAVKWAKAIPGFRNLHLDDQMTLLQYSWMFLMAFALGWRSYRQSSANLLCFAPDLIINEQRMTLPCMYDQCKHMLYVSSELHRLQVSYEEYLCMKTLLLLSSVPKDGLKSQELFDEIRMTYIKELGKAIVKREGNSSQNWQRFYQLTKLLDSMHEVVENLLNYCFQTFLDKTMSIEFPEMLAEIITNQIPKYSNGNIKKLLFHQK

As for `CCCC1CCC(=O)O1` (configuration not stated), the Potency entry in test [1], in [2], in test [3], in test [4], in [14] and in [15] was “inactive” throughout. Also, the compound was classed as inactive in test [5], in test [6], in test [7], in [8], in test [9] and in test [10]. Further, the compound was called inactive in test [11], in test [12] and in test [13].
`N#Cc1ccc(C(c2ccc(C#N)cc2)n2cncn2)cc1`: the Potency entry in test [1], in test [4] and in test [15] was “inactive” in each case. Besides, the outcome in [5], in [6], in [7], in [16], in [8] and in test [9] was inactive. The call in [10], in [11], in test [12], in test [13] and in test [17] was inactive.
`CN1CCN(C2=Nc3ccccc3Oc3ccc(Cl)cc32)CC1`: the Potency entry in test [1], in test [2], in test [3] and in test [14] was “inactive” each time. For the same compound, the fluorescence, relative to Rose Bengal in test [5] was 0.128% [at 18.6 µM]. Moreover, the fluorescence, % of fluorescein control in test [6] was -0.116% [at 18.6 µM]; in test [13], 0.0479% [at 18.6 µM]. In addition, the fluorescence, % of triamterene in test [7] is 0.0075% [at 18.6 µM]. Besides, the fluorescence, % of fluorescent control is 0.151% [at 18.6 µM] in [16], 0.0885% [at 18.6 µM] in test [10], -0.0109% [at 18.6 µM] in test [12] and 0.0039% [at 18.6 µM] in test [17]. Further, in test [8], the fluorescence, % of fluorescein was 0.0654% [at 18.6 µM]. Besides, the activity change in [9] was -0.0046% [at 18.6 µM].
On to `CCOC(=O)COc1ccc2c(c1)CC(NCC(O)c1cccc(Cl)c1)CC2` (configuration not stated), for which the Potency result in [1], in [2] and in test [3] was “inactive” in each case. Further, the compound was called inactive in test [6], in [16], in [18], in [9], in [10] and in test [11]. In addition, the result in test [12], in test [13] and in test [17] was inactive.
With `O=C(Cl)c1cccc([N+](=O)[O-])c1`, the Potency entry in test [19], in test [4], in test [14] and in test [15] was “inactive” each time. For the same compound, the result in test [5], in [6], in test [16], in test [8], in test [9] and in test [10] was inactive. The outcome in test [11], in test [12] and in test [13] was inactive.
Turning to `O=c1oc2c(O)c(O)cc3c(=O)oc4c(O)c(O)cc1c4c23`, the Potency entry in test [1], in [4], in test [14] and in test [15] was “inactive” each time. For the same compound, the call in test [5], in [6], in test [7], in test [16], in test [8] and in test [18] was inactive. Further, the outcome in [9], in test [10], in test [11], in [12], in test [13] and in [17] was inactive.
For `CC(C)Nc1nc(N)nc(Cl)n1`, the Potency entry in [19], in [3], in [4] and in [15] was “inactive” throughout. Further, the call in test [5], in test [6], in [7], in test [16], in test [8] and in test [18] was inactive. The result in test [9], in [10], in [11], in test [12], in test [13] and in test [17] was inactive.
Regarding `ClC(Cl)Cl`, the Potency result in test [19], in test [2], in [3], in test [4] and in [15] was “inactive” each time. Further, the outcome in test [6], in [7], in test [16], in [8], in test [18] and in [9] was inactive. The result in [10], in test [11], in test [12], in test [13] and in test [17] was inactive.
Consider `CCCCC(=O)O[C@]1(C(=O)CO)[C@H](C)C[C@H]2[C@@H]3CCC4=CC(=O)C=C[C@]4(C)[C@@]3(F)[C@@H](O)C[C@@]21C`, for which the Potency entry in test [1] and in test [2] was “inactive” each time. Also, the Potency in test [4] was 10.6 µM (active); in test [14] it was 0.0043 µM [inconclusive] (active). Further, the compound was called inactive in test [5], in [6], in test [7], in test [16], in test [8] and in test [18]. Further, the compound was called inactive in test [9], in test [10], in test [11], in test [12], in test [13] and in [17].
As to `O=c1[nH]c(=O)n([C@H]2C[C@H](O)[C@@H](CO)O2)cc1C(F)(F)F`, the Potency entry in test [1] and in test [2] was “inactive” in each case. Further, the outcome in test [5], in test [6], in [7], in test [16], in test [8] and in test [18] was inactive. The compound was classed as inactive in test [9], in test [10], in test [11], in [12] and in test [13].
For the compound `COc1ccc(Nc2ccc(OC)cc2)cc1`, the Potency entry in test [3] and in [15] was “inactive” throughout. The result in [5], in [6], in test [16], in test [8], in test [18] and in test [9] was inactive. Also, the compound was classed as inactive in test [10], in test [11], in test [12], in [13] and in test [17].
For `CN(CCCN1c2ccccc2CCc2ccccc21)CC(=O)c1ccc(Cl)cc1`, the Potency entry in test [19], in test [2], in test [3] and in test [14] was “inactive” each time. The outcome in test [6], in [16], in [9], in test [11], in test [12] and in [13] was inactive. Besides, the compound was called inactive in [17].
Turning to `Clc1cccc(-c2cc(Cl)cc(Cl)c2)c1`, the Potency entry in [1], in [2] and in test [3] was “inactive” each time. Also, the outcome in [5], in [6], in test [7], in test [16], in [8] and in test [18] was inactive. The call in test [9], in test [10], in [11], in test [12], in [13] and in test [17] was inactive.
For `CCOC(=O)CS`, the Potency result in test [1], in [2], in test [3] and in [15] was “inactive” each time. For the same compound, the compound was called inactive in [6], in [7], in [16], in [18], in test [9] and in test [10]. Besides, the outcome in [11], in test [12], in [13] and in [17] was inactive.
`C=O`: the Potency result in [19], in test [2] and in [3] was “inactive” throughout. Further, the compound was classed as inactive in test [6], in test [7], in test [16], in test [8], in test [18] and in [9]. Besides, the call in test [10], in test [11], in test [12], in test [13] and in [17] was inactive.
